Here are results for seven compounds from PubChem BioAssay (NCATS).

Where “and” joins values, the source holds several entries; their conditions need not be identical. Equal entries are not always repeated. A number with no mark means an inactive call. Inconclusive results are not listed. Calls of active or inactive are those of the source. Unless noted, calls follow the shape of the dose curve; as a rule, active = well fitted curve in the direction sought with a large enough effect; inconclusive = small, poorly fitted or top-dose-only effect, or another doubt; inactive = no such curve, though single readings can be large; an effect the other way counts as inactive or inconclusive.

Assay [1] is described as follows: Cell Viability - HepG2 (AID 433; calls by dose curve;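 also: potency is read from the fitted curve at half-maximal effect; potency for ATP loss meaning cytotoxicity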). To be noted: qHTS. A digest of the protocol:
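Cytotoxicity read as ATP loss (CellTiter-Glo luminescence) after 40 hr compound exposure of HepG2, 1500 cells/well, 37 °C. AC50 by Hill equation; 0% set by DMSO, 100% inhibition by 100 uM tamoxifen.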
In general terms: Quantitative high-throughput screening tests each substance at several concentrations.

A short description of assay [2]: Cellular Toxicity (caspase-3) MRC-5 (AID 659). To be noted: MRC-5 cells, luminescence, normalized: DMSO 0%, 10 µM staurosporine 100%; series mostly up to 91.7 µM. A digest of the protocol: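 Concentration-dependent caspase 3/7 activation is measured in human normal lung fibroblasts (MRC-5) following 16-hour treatment. AC50 values come from standard Hill-equation modeling of luminescence normalized to DMSO and 10 uM staurosporine.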

Assay [3] can be described thus: Cellular Toxicity (caspase-3) SK-N-SH (AID 661). To be noted: SK-N-SH caspase-3 activation, qHTS; caspase-3 activation: at 91.7 µM (top of the series), DMSO as zero, staurosporine as full. A digest of the protocol:
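SK-N-SH human neuroblastoma cells (1500/well) were treated with compounds for 16 hr at 37 °C in complete medium; caspase 3/7 activity was read by Caspase-Glo luminescence. AC50 came from Hill fits of data normalized to DMSO and 10 uM staurosporine.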

A short description of assay [4]: Cellular Toxicity (caspase-3) Hek293 (AID 664).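 Also: cells exposed to compound for 16 h at 37 °C before readout.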 Conditions: HEK293 caspase-3 activation, DMSO = 0%, 100 µM tamoxifen = 100%; at 92.2 µM (top of the series). A digest of the protocol:
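HEK293 cells were exposed to compounds in complete medium for 16 hr at 37 °C, then caspase-3/7 activity was read by Caspase-Glo 3/7 luminescence after 20 min at room temperature. Data normalized to DMSO and 100 uM tamoxifen; AC50 from Hill fits.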

Assay [5] in a line: Cellular Toxicity (caspase-3) NIH 3T3 (AID 666).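 Also: caspase signal read after 16 h compound exposure; 0% = DMSO basal and 100% = 100 µM tamoxifen stimulation.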 Conditions: NIH 3T3 caspase-3 activation, apoptosis/toxicity; series mostly up to 92.2 µM. A digest of the protocol: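 Mouse NIH 3T3 fibroblasts (1000 cells/well) were treated with compound for 16 hr at 37°C in complete medium; caspase-3/7 activity was read by Caspase-Glo luminescence. Normalized to DMSO and 100 uM tamoxifen; AC50 from Hill fits.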

Assay [6] in a line: MultiTox-Fluor Cytotoxicity Assay - LYMP1-001 - Live Cells (AID 947). Also: potency is read from the fitted curve at half-maximal effect. Conditions: LYMP1-001 lymphoblastoid cells, live-cell protease fluorescence viability; series mostly up to 92.2 µM.
The nature of assay [7]: Cell Viability - LYMP1-002 - Assay at 16 hr (AID 948). Also: potency is read from the fitted curve at half-maximal effect. Conditions: LYMP1-002 lymphoblastoid cell viability; series mostly up to 92.2 µM. A digest of the protocol:
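ATP luminescence (CellTiter-Glo) was measured after 16 hr compound exposure at 37 C of 2500 lymphoblastoid LYMP1-002 cells per well. Concentration-response curves were fitted with the Hill equation to give AC50.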

A short description of assay [8]: MultiTox-Fluor Cytotoxicity Assay - LYMP1-002 - Live Cells (AID 955). Also: potency is read from the fitted curve at half-maximal effect. As to viability change, negative = cytotoxic: % is scaled to controls: 0 for no effect and ±100 for the full control effect. To be noted: LYMP1-002 lymphoblastoid live-cell protease fluorescence viability; series mostly up to 46.1 µM. A digest of the protocol:
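Human lymphoblastoid LYMP1-002 cells, 2500/well in complete medium, rested 5 hr at 37 C, then exposed to compounds for 16 hr at 37 C. Live-cell protease cleavage of GF-AFC read by fluorescence (Ex/Em 405/510) after 60 min at room temperature; AC50 from Hill fits.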

Assay [9] in a line: MultiTox-Fluor Cytotoxicity Assay - LYMP1-003 - Live Cells (AID 962). Also: potency is read from the fitted curve at half-maximal effect. Conditions: LYMP1-003 lymphoblastoid cells, MultiTox-Fluor live-cell protease fluorescence; series mostly up to 92.2 µM. A digest of the protocol:
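LYMP1-003 human lymphoblastoid cells (2500/well) in complete medium were preincubated 5 hr at 37 C, then exposed to compounds for 16 hr at 37 C. Live-cell protease cleavage of GF-AFC read by fluorescence (Ex/Em 405/510); AC50 from Hill fits.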

Assay [10] is described as follows: Cell Viability - LYMP1-003 - Assay at 24 hr (AID 963). Also: potency is read from the fitted curve at half-maximal effect.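 As to viability change, negative = cytotoxic: plate controls were DMSO only for no effect and tetraoctylammonium bromide positive control for full effect.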 Conditions: LYMP1-003 lymphoblastoid cell viability; series mostly up to 92.2 µM. A digest of the protocol: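 Human lymphoblastoid LYMP1-003 cells (2500/well) were rested 5 hr at 37 C, then exposed to compounds in complete medium for 24 hr at 37 C. Cellular ATP was quantified by CellTiter-Glo luminescence, and AC50 values came from Hill fits of concentration-response data.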

Assay [11] is described as follows: Cell Viability - LYMP2-021 (AID 974).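 Also: compound exposure lasts 24 hours at 37 °C; nearly all actives have a fitted effect of over 55% in size.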 Also: potency is read from the fitted curve at half-maximal effect. Conditions: LYMP2-021 lymphoblastoid cells viability; series mostly up to 92.2 µM. A digest of the protocol:
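Human lymphoblastoid cells (2500/well) were preincubated 5 hr at 37 C, then exposed to compounds for 24 hr at 37 C in complete medium. Intracellular ATP was read by CellTiter-Glo luminescence; AC50 came from Hill-equation fits of concentration-response data.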

A short description of assay [12]: Cell Viability - LYMP2-023 (AID 975). Also: nearly all actives have a fitted effect of over 55% in size. Also: potency is read from the fitted curve at half-maximal effect. Conditions: LYMP2-023 lymphoblastoid cell viability; series mostly up to 92.2 µM. A digest of the protocol:
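Human lymphoblastoid cells (2500/well) were preincubated 5 hr at 37 C, then exposed to compounds for 24 hr at 37 C in complete medium. Cellular ATP was read by CellTiter-Glo luminescence, and AC50 came from Hill-equation fits.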

Assay [13] is described as follows: Cell Viability - LYMP2-007 (AID 979).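 Also: cells exposed to compound for 24 h before reading; nearly all actives have a fitted effect of over 60% in size.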 Also: potency is read from the fitted curve at half-maximal effect. To be noted: LYMP2-007 lymphoblastoid cell viability; series mostly up to 92.2 µM. A digest of the protocol:
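Human lymphoblastoid cells (2500/well) were plated in complete medium, incubated 5 hr at 37 C, then exposed to compounds for 24 hr at 37 C. Intracellular ATP was read by CellTiter-Glo luminescence after 30 min at room temperature; AC50 from Hill fits.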

Assay [14] is described as follows: Cell Viability - LYMP1-002 - Assay at 24 hr (AID 993). Also: potency is read from the fitted curve at half-maximal effect. Conditions: LYMP1-002 lymphoblastoid cells viability; series mostly up to 92.2 µM. A digest of the protocol: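 Human lymphoblastoid LYMP1-002 cells, 2500/well in complete medium, were treated with compounds for 24 h at 37 C; intracellular ATP was read by CellTiter-Glo luminescence. AC50 values came from Hill-equation fits of qHTS concentration-response data.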

Assay [15] addresses Vitamin D3 receptor (Homo sapiens) (UniProt P11473). The assay can be described thus: qHTS assay for small molecule antagonists of vitamin D receptor signaling (AID 588541; calls by dose curve; also: potency is read from the fitted curve at half-maximal effect). Conditions: HEK293T VDR-UAS-bla, beta-lactamase ratio, antagonist mode; series mostly up to 76.7 µM. A digest of the protocol:
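Antagonist-mode beta-lactamase reporter assay: HEK293T VDR-UAS-bla cells were exposed to titrated compound alongside 1-alpha,25-dihydroxyvitamin D3 at 3 nM final for 16 h. Values were normalized to the 50 nM agonist control and DMSO basal, with IC50 and efficacy from Hill equation fits.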

Assay [16] in a line: qHTS assay for cell viability of HEK293 cells (AID 743288). Also: nearly all actives have a fitted effect of over 50% in size. Also: potency is read from the fitted curve at half-maximal effect. As to max response: % is scaled to controls: 0 for no effect and ±100 for the full control effect. Conditions: ATP luminescence (CellTiter-Glo), 18 h; max response: active compounds read low. A digest of the protocol:
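Total intracellular ATP, measured with a luciferase-coupled reagent, indicates the number of viable HEK293 cells. Exposure to test chemicals lasts 18 h at 37 C in 1,536-well format at 2,000 cells/well.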

The nature of assay [17]: qHTS assay for cell viability of the p53RE-bla HCT-116 cell line (AID 743292). Also: nearly all actives have a fitted effect of over 55% in size. Also: potency is read from the fitted curve at half-maximal effect. To be noted: p53RE-bla HCT-116 viability, ATP luminescence, 16 h; series mostly up to 95 µM. A digest of the protocol: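 ATP-based luminescent viability (CellTiter-Glo, 30 min RT) after 16 h compound treatment at 37 C of p53RE-bla HCT-116 cells, seeded at 4,000 cells/well and rested 5 h before dosing.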

Assay [18] in a line: Cell Viability - HUV-EC-C (AID 542). Also: nearly all actives have a fitted effect of over 35% in size. Also: potency is read from the fitted curve at half-maximal effect. Conditions: HUV-EC-C endothelial cell viability, qHTS; series mostly up to 92.2 µM. A digest of the protocol: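 HUV-EC-C normal human vascular endothelial cells, 1000 cells/well, pre-incubated 5 hr at 37 °C, then exposed to compounds for 40 hr at 37 °C in complete medium. Viability measured as intracellular ATP by CellTiter-Glo luminescence; AC50 from Hill fits.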

A short description of assay [19]: Cell Viability - H-4-II-E (AID 543). Also: nearly all actives have a fitted effect of over 35% in size. Also: potency is read from the fitted curve at half-maximal effect. Conditions: H-4-II-E rat hepatoma viability; series mostly up to 92.2 µM. A digest of the protocol: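 Rat hepatoma H-4-II-E cells (1500/well) were plated, incubated 5 hr at 37 °C, then exposed to compounds for 40 hr at 37 °C. Cellular ATP was read by CellTiter-Glo luminescence; AC50 came from Hill-equation fits of concentration-response data.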

Assay [20] is described as follows: Cell Viability - SH-SY5Y (AID 544). Also: nearly all actives have a fitted effect of over 55% in size. Also: potency is read from the fitted curve at half-maximal effect. Conditions: SH-SY5Y neuroblastoma cell viability; viability change, negative = cytotoxic: at 92.2 µM (top of the series). A digest of the protocol:
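Human neuroblastoma SH-SY5Y cells (1500/well) in complete medium were exposed to compounds for 40 hr at 37 °C; intracellular ATP was then quantified by CellTiter-Glo luminescence after 20 min at room temperature. AC50 came from Hill-equation concentration-response fits.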

Vitamin D3 receptor (Homo sapiens), sequence (P11473 whole entry, looked up): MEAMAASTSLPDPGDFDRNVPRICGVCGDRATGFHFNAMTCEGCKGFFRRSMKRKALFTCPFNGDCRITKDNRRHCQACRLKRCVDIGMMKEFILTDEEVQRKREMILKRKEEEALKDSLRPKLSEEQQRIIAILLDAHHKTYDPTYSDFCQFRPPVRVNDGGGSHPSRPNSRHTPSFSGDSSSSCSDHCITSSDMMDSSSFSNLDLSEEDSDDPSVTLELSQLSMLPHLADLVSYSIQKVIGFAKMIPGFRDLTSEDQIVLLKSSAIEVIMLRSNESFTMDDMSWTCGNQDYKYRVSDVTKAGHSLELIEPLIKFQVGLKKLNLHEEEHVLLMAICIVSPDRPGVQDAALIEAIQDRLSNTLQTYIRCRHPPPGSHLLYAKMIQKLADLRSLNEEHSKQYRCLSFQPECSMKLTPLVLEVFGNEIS

Consider `CO[C@H]1/C=C/O[C@@]2(C)Oc3c(C)c(O)c4c(O)c(c5c(c4c3C2=O)NC2(CCN(CC(C)C)CC2)N=5)=NC(=O)/C(C)=C\C=C\[C@H](C)[C@H](O)[C@@H](C)[C@@H](O)[C@@H](C)[C@H](OC(C)=O)[C@@H]1C`, for which the Potency in assay [1] is > 92 µM. Moreover, the compound was called inactive in [2]. The caspase-3 activation in assay [3] is 5.74%; in [4] it was -2.49%. In addition, the Potency result in assay [5], in assay [6], in [7], in [8], in assay [9] and in assay [10] was “inactive” each time. Besides, the Potency result in assay [11], in [12], in assay [13], in assay [14], in assay [15] and in assay [17] was “inactive” throughout. The max response in assay [16] was -15.3%.

Take `O=C=Nc1ccc(Cc2ccc(N=C=O)cc2)cc1`: the Potency in assay [1] is > 92 µM. Further, the Potency result in assay [18], in assay [19], in assay [20], in assay [5], in [6] and in assay [7] was “inactive” each time. Further, the Potency result in [8], in assay [9], in assay [10], in assay [11], in [12] and in [13] was “inactive” in each case. Moreover, the Potency result in [14], in assay [15] and in assay [17] was “inactive” in each case. The call in assay [2] was inactive. Moreover, the values for the caspase-3 activation in [3] and in assay [4] were 0.0206% and -1.82%, respectively. The max response in [16] was 9.46% and -11.9%.

In the case of `O=C1OC2(c3cc(Br)c(O)c(Br)c3Oc3c2cc(Br)c(O)c3Br)c2c(Cl)c(Cl)c(Cl)c(Cl)c21`, the compound was classed as inactive in assay [2]. In addition, the caspase-3 activation in [3] was 0.172%; in assay [4], -0.811%. The Potency result in assay [5], in [7], in [8], in assay [9], in assay [10] and in assay [11] was “inactive” throughout. Further, the Potency result in assay [12], in assay [13], in assay [14] and in [15] was “inactive” each time. The max response in [16] was -29.6%. In assay [17], the Potency was 39.8 µM (active).

As to `CC/C(=C(\c1ccccc1)c1ccc(OCCN(C)C)cc1)c1ccc(O)cc1`, the Potency was 29.4 µM (active) in assay [1]; 31.6 µM (active) in assay [18]; 39.8 µM (active) in assay [19]; 31.6 µM (active) in assay [20]; 70.8 µM (active) in [17]. The Potency result in assay [5] and in assay [7] was “inactive” throughout.

For `C/C=C1\C(=O)C[C@H]2[C@@H]3CCC4=CC(=O)CC[C@]4(C)[C@H]3CC[C@]12C`, the Potency in [1] was > 92 µM; in [19], 39.8 µM (active). Besides, the viability change, negative = cytotoxic in assay [20] is -80.2% (active). The caspase-3 activation in assay [3] was 1.31%. In addition, the Potency result in assay [5], in assay [6], in [7], in assay [8], in assay [9] and in [10] was “inactive” throughout. The Potency entry in assay [11], in [12], in [13], in assay [14] and in assay [17] was “inactive” in each case.

In the case of `O=C1OC(O)C(C(Cl)Cl)=C1Cl` (centres undefined), the Potency entry in assay [18], in [5] and in assay [6] was “inactive” each time. Further, the Potency was 15.8 µM (active) in assay [20]; 20 µM (active) in [11]; 20 µM (active) in assay [12]; 25.1 µM (active) in assay [13]; 44.7 µM (active) in [15]. Further, the result in assay [2] was inactive. Besides, the caspase-3 activation in assay [4] was 0.823%. In assay [16], the max response is -27.5%.

Take `CCC(C)Nc1ccc(NC(C)CC)cc1` (centres undefined): the Potency in assay [1] is 13.5 µM (active); in assay [18], 10 µM (active); in assay [19], 6.31 µM (active); in assay [20], 5.01 µM (active); in assay [6], 12.6 µM (active); in assay [7], 15.8 µM (active). In addition, the Potency in [8] was 10 µM (active); in assay [9], 12.6 µM (active); in assay [10], 12.6 µM (active); in [11], 3.98 µM (active); in assay [12], 6.31 µM (active); in [13] it was 5.01 µM (active). Besides, the Potency is 15.8 µM (active) in [14]; 6.31 µM (active) in assay [15]; 28.2 µM (active) in assay [16]; 35.5 µM (active) and 28.2 µM (active) in assay [17]. The outcome in assay [2] was inactive. Besides, the caspase-3 activation in assay [3] was -5.96%; in [4], -12.1%.
